# PubChem BioAssay (NCATS)
# Records with an inconclusive call do not appear. Values without a mark were called inactive. Active and inactive are the calls of the source. Calls follow the shape of the dose curve; as a rule, active = well fitted cell-killing curve with a large enough effect; inconclusive = small, poorly fitted or top-dose-only effect; inactive = flat fitted curve, though single readings scatter.
# Experiment: Cell Viability - LYMP2-007 (AID 979);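 also: cells exposed to compound for 24 h before reading; nearly all actives have a fitted effect of over 60% in size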;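 as to activity change, negative = cytotoxicity: 0% = DMSO only and the negative end = 92 µM tetraoctylammonium bromide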
# Settings: LYMP2-007 lymphoblastoid cell viability; series mostly up to 92.2 µM; activity change, negative = cytotoxicity: at the top concentration
# Excerpt: NIH Chemical Genomics Center [NCGC]
# NIH Molecular Libraries Screening Centers Network [MLSCN]
# National Institutes of Environmental Health Sciences [NIEHS]
# National Toxicology Program [NTP]
# We have developed a 1536-well cell-based assay for quantitative high throughput screening (qHTS) against a number of cell lines to determine in vitro cytotoxicity of small molecules. This particular assay uses a human lymphoblastoid cell line (LYMP2-007) purchased from Coriell Institute for Medical Research.
# NCGC Assay Protocol Summary:
# The CellTiter-Glo luminescent cell viability assay (Promega) is a homogeneous method to measure the number of viable cells in culture. The end point readout of this assay is based on quantitation of intracellular ATP, an indicator of metabolic activity, using the luciferase reaction. Luciferase catalyzes the oxidation of beetle Luciferin to oxyluciferin and light in the presence of ATP. The luminescent signal is proportional to amount of ATP present.
# Using the CellTiter-Glo luminescent cell viability assay, the amount of cellular ATP was measured in the lymphoblastoid cell line with complete culture medium following compound treatment for 24 hours. The assay was performed in opaque white Kalypsys 1536-well plates. In the screen, tetraoctylammonium bromide was used as positive control. Library compounds were measured for their ability to cause acute toxicity in the cell line, as reflected by a decrease in intracellular ATP levels, in a concentration-dependent manner. […] AC50 values were determined from concentration-response data modeled with the standard Hill equation.
# qHTS protocol for CellTiter Glo lymphoblastoid cellular assay
# [Step] [Parameter] [Value] [Description]
# 1. Reagent; 5 uL; 2500 lymphoblastoid cells/well
# 2. Time; 5 hr; 37 C incubation
# 4. Controls; 23 nL; Tetraoctylammonium bromide 6.4pM to 92 uM
# 5. Time; 24 hr; 37 C incubation
# 6. Reagent; 5 uL; CellTiter Glo reagent
# 7. Time; 30 min; Room Temperature
# 8. Detection; Luminescence; Viewlux plate reader
# Keywords: cell viability, cytotoxicity, lymphoblastoid cell line, luminescence, NTPHTS, NTPHTS_NCGC, NIEHS, DSSTox, MLSMR, MLSCN, NIH Roadmap, qHTS, NCGC
# Potency is read from the fitted curve at half-maximal effect.
SMILES,"activity change, negative = cytotoxicity",Potency
O=C(NO)c1ccccc1,-17.9%,
O=C(Oc1ccccc1)c1ccccc1O,-10.7%,
COc1cc(C=O)ccc1O,3.04%,
Cc1cc(C(C)(C)C)c(O)c(C(C)(C)C)c1,0.938%,
Cc1ccc(O)cc1,-1.18%,
Nc1cccc2c(N)cccc12,-3.5%,
CCCCCCCCCCCCCCCC[n+]1ccccc1,,12.6 µM (active)
Nc1ccc(O)cc1,,31.6 µM (active)
OCc1c[nH]c2ccccc12,-5.18%,
O=C(c1ccccc1)c1ccccc1,-2.76%,
Oc1ccccc1,6.6%,
CC(C)C(C)(C)C(C)(C)C(C)(C)S,3.19%,
Nc1c2ccccc2nc2ccccc12,,15.8 µM (active)
CCCCC(CC)COC(=O)c1ccccc1C(=O)O (centres undefined),-3.88%,
CC(C)(C)c1ccc(O)c(O)c1,,39.8 µM (active)
c1ccc2occc2c1,-2.12%,
Brc1ccccc1-c1ccccc1,-1.81%,
C1=CC2C3C=CC(C3)C2C1 (centres undefined),1.25%,
CC(C)(c1ccc(O)cc1)c1ccc(O)cc1,,inactive
